Screening results: PubChem BioAssay, several laboratories
SMARCA2 activ = increases SMARCA2 function in MMTV reporter cells; MG213 cells, MMTV-luciferase reporter, dexamethasone, overnight; activation, % at 9.1 µM; 1% of 370,000 active; in the data active = activation above about 7.8%
GalR3 antag = blocks the human galanin receptor 3 | inhibition, % at 3 µM | 0.44% of 360,000 active | HEK293 GalR3-CNG cAMP membrane potential fluorescence; galR3 body fused to GalR1 C-terminus;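 active = inhibition above the screen-wide average plus 3 SD, cut at about 13% in these data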;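 note: forskolin and galanin both at EC90 stimulate the cells; cAMP rise reported by CNG channel membrane potential dye signal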
Target sequence (O60755 1-299 limits assumed): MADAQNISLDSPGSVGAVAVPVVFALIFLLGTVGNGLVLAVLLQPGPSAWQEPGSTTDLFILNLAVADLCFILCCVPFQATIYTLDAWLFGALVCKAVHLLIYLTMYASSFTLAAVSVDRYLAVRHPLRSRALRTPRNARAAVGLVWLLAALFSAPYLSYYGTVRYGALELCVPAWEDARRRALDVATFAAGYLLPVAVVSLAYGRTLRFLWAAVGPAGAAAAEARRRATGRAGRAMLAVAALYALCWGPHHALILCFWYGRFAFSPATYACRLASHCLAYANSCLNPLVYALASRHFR
HIF activator = HIF pathway transcriptional activation; 0.32% of 300,000 active; activation, % at 7.5 µM (by protocol); U2OS HRE-luciferase reporter, luminescence; normalized: DMSO 0%, desferrioxamine 100%;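 active = mean activation of at least 10% of the iron chelator positive control signal, with at least half of replicates also reaching 10%; inconclusive = mean and replicate majority disagree about reaching 10%; inactive = mean and most replicates under 10%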
Hsp70 act = switches on Hsp70 transcription | HeLa Hsp70 promoter luciferase reporter, luminescence; scaled: vehicle 0, proteasome-inhibitor control 100% | activation, % at 10 µM | 0.04% of 200,000 active | AID 1203;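 active = activation above the mean across all tested compounds plus 3 SD, cutoff set per campaign, cut at about 5.5% in these data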
GAA850 FXN act = increases GAA850 frataxin promoter reporter activity | 0.56% of 360,000 active | activation, % at 6 µM | HEK293 lucGAA850 FXN promoter luciferase reporter, 24 h; percent of 10 µM SAHA response;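 active = activation above the average of all compounds screened plus 3 SD, cutoff fixed separately per campaign, cut at about 7.5% in these data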
GAA30 counter = counter-screen for GAA850 frataxin promoter activators: GAA30 promoter activation; 66% of 1,900 active; HEK293 lucGAA30 FXN promoter luciferase, 24 h; DMSO = 0%, 5 µM ipriflavone = 100%; activation, % at 6 µM; shares compounds with GAA850 FXN act; AID 588350;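 active = mean activation above the mean of solvent-only control wells plus 3 SD, cut at about 22% in these data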;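 note: counterscreen of GAA850 promoter hits where activity marks nonselective or luminescence artifacts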
GAA850 confirm = GAA850 FXN promoter activation confirmation. shares compounds with GAA850 FXN act. HEK293 lucGAA850 FXN promoter luciferase reporter, 24 h; 100% = activation by SAHA. activation, % at 6 µM. 86% of 1,900 active;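 active = mean activation above a set limit taken from the primary screen, cut at about 8% in these data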
Large screens that a line does not name were inactive (follow-up assays come after a bar, where shown); ! = not active in a repeat. Shown are actives, neighbours in structure and some others; about 2.2% of the full set was active somewhere.

O=C(NCCCN1CCOCC1)c1cc(-c2cccs2)on1	HIF activator 20.5, GAA850 FXN act 20.0 | GAA30 counter 112.9 | GAA850 confirm 80.0
CC1=CC(C)(C)Nc2ccc(OC(=O)CN3C(=O)c4cccc5cccc(c45)C3=O)cc21	none
O=C(NCCCn1ccnc1)c1cc(-c2cccs2)on1	HIF activator 38.2, GAA850 FXN act 41.4 | GAA30 counter 158.6 | GAA850 confirm 114.3
CCCCN1C(=O)C(CC(=O)NCCCN(C)C)CC(C(=O)N(CC)CC)=C1C (stereo not given)	none (no result: HIF activator, Hsp70 act)
C/C(=N\N=C\c1ccccc1F)c1nnn(-c2nonc2N)c1C	GAA850 FXN act 10.1 | GAA30 counter 88.3 | GAA850 confirm 31.4
CCOC(=O)[C@@]12CCCC=C1N(CCc1ccc(Cl)cc1)C(=O)[C@H]2CC(=O)NCc1cccc2ccccc12	none (no result: GalR3 antag, HIF activator, Hsp70 act, GAA850 FXN act)
CCc1nc2ccc(C(=O)NCCN3CCNC3=O)cn2c1N(C)Cc1ccc(OC)cc1	GAA850 FXN act 14 (no result: HIF activator, Hsp70 act) | GAA30 counter 22 | GAA850 confirm inactive
Cc1ccc(C(=O)N2CCC[C@@H]2C(=O)N2CCC[C@@H]2C(=O)NCc2ccccc2)cc1	none (no result: HIF activator, Hsp70 act, GAA850 FXN act)
CC(=O)c1ccc(OCC(O)CN2CCN(Cc3ccc4c(c3)OCO4)CC2)cc1 (stereo not given)	GAA850 FXN act 9.3! (no result: HIF activator) | GAA30 counter 22 | GAA850 confirm inactive
C=CCN(C)CC#Cc1ccccc1C	none (no result: GalR3 antag, HIF activator, Hsp70 act, GAA850 FXN act)
CC(=O)c1cc(-c2ccccc2)n(CC(=O)NCc2ccccc2Cl)c1C	none (no result: GalR3 antag, HIF activator, Hsp70 act, GAA850 FXN act)
O=c1oc2cc(O)ccc2s1	GAA850 FXN act 9.6 (no result: Hsp70 act) | GAA30 counter inactive | GAA850 confirm 16
COC(=O)c1sccc1NC(=O)COc1ccccc1Cl	GAA850 FXN act 7.9 | GAA30 counter 81.4 | GAA850 confirm 29.1
CCn1c2ccccc2c2cc(NC(=O)CSc3nnc(-c4ccccc4OC)n3N)ccc21	GAA850 FXN act 8.4 | GAA30 counter inactive | GAA850 confirm inactive
CCCCn1nnc(NC(=O)c2cc3ccccc3o2)n1	GAA850 FXN act 8.4 | GAA30 counter 82 | GAA850 confirm 26
COc1cc2nc(C3CCC3)nc(N3CCN(c4ccccn4)CC3)c2cc1OC	none (no result: SMARCA2 activ, GalR3 antag)
C(=N\Nc1nncc2ccccc12)/c1cccnc1	none (no result: GalR3 antag, HIF activator, Hsp70 act, GAA850 FXN act)
COc1cc(/C=N/Nc2ccc(Cl)c(C(=O)O)c2)ccc1OC(=O)c1cccs1	none (no result: HIF activator)
COc1ccc(CN2C(C(=O)NCC(C)C)CSCCS2(=O)=O)cc1 (stereo not given)	none (no result: GalR3 antag, HIF activator, Hsp70 act, GAA850 FXN act)
Cn1ccc(C(=O)Nc2sc3c(c2C(N)=O)CCCCC3)n1	none (no result: Hsp70 act)
CC1=NNC(=O)C1CCC(=O)N/N=C/C(Br)=C/c1ccccc1 (stereo not given)	GAA850 FXN act 12 | GAA30 counter 24 | GAA850 confirm inactive
O=S(=O)(CC(CN1CCCCC1)N1CCCCC1)c1ccccc1 (stereo not given)	GAA850 FXN act 8.4 | GAA30 counter 76.2 | GAA850 confirm 29.9
O=C1N2Cc3ccccc3C2CS(=O)(=O)N1C1CCCC1 (stereo not given)	none (no result: GalR3 antag, HIF activator, Hsp70 act, GAA850 FXN act)
O=C(Cn1ncc(Cl)c(Cl)c1=O)Nc1ccc2c(c1)OCO2	GAA850 FXN act 11 (no result: HIF activator, Hsp70 act) | GAA30 counter inactive | GAA850 confirm 12
CCCc1cc(-c2[nH]ncc2-c2ccc3c(c2)OCCCO3)c(O)cc1O	none
COc1cccc(C(=O)Nc2nnc(-c3ccccc3)s2)c1	GAA850 FXN act 8.0 (no result: Hsp70 act) | GAA30 counter 80 | GAA850 confirm 35
C/C(=N\NC(=O)C(c1ccccc1)c1ccccc1)c1ccccn1	GAA850 FXN act 9.6 | GAA30 counter inactive | GAA850 confirm inactive
C=CCOC(=O)C1=C(C)NC(SCC(=O)Nc2nccs2)=C(C#N)C1c1cccs1 (stereo not given)	none
CN1CCN(c2ccc(NC(=O)c3cc4ccccc4o3)cc2)CC1	GAA850 FXN act 7.7 (no result: Hsp70 act) | GAA30 counter 138 | GAA850 confirm 39
Cc1ccc(-n2nc3c(c2NC(=O)c2ccco2)CS(=O)(=O)C3)cc1	none (no result: Hsp70 act)
C[n+]1c2cc(N)ccc2cc2ccc(N)cc21	GAA850 FXN act 20 (no result: HIF activator, Hsp70 act) | GAA30 counter inactive | GAA850 confirm 138
Cn1/c(=N\NC(=O)c2ccccc2Cl)sc2ccccc21	GAA850 FXN act 8.1 | GAA30 counter 104 | GAA850 confirm 27
CCOC(=O)N1CCN(C(=O)c2ccc(S(=O)(=O)Nc3ccc(C)cc3)cc2)CC1	none (no result: HIF activator, Hsp70 act)
CCCCCCCCNS(=O)(=O)/C=C/c1ccc(OC)cc1CNC(=O)OC(C)(C)C	none (no result: GalR3 antag, HIF activator, Hsp70 act, GAA850 FXN act)
Cc1cc(NC(=O)NC2(C(F)(F)F)Oc3ccc(Cl)cc3O2)no1 (stereo not given)	GAA850 FXN act 17.9 (no result: SMARCA2 activ, GalR3 antag) | GAA30 counter 29.9 | GAA850 confirm 14.6
CN(C(=O)C1CCN(c2cncnc2)CC1)C1CCCCC1	none (no result: GalR3 antag, HIF activator, Hsp70 act, GAA850 FXN act)
O=C(Cn1ncc(Cl)c(Cl)c1=O)c1ccc2c(c1)OCCO2	GAA850 FXN act 8.6 (no result: HIF activator, Hsp70 act) | GAA30 counter inactive | GAA850 confirm 18
CCC(=O)Nc1ccc(C(=O)Cn2ncc(Cl)c(Cl)c2=O)cc1	GAA850 FXN act 8.7 (no result: Hsp70 act) | GAA30 counter 22 | GAA850 confirm 11
CCc1nc2ccc(C(=O)NCCOc3ccc(OC)cc3)cn2c1N(CC)Cc1ccc(OC)c(OC)c1	GAA850 FXN act 8.4 (no result: HIF activator, Hsp70 act) | GAA30 counter inactive | GAA850 confirm inactive
O=C(OC12CCCN(C1)/C(=C/c1ccccc1)C2)c1ccccc1 (stereo not given)	none (no result: GalR3 antag, HIF activator, Hsp70 act, GAA850 FXN act)
Cc1ccc(/C=N/NC(=O)c2cccs2)cc1[N+](=O)[O-]	GAA850 FXN act 8.3 | GAA30 counter 102.7 | GAA850 confirm 41.8
CCn1c2ccccc2c2cc(NC(=O)CSc3nnc(-c4ccc(OC)c(OC)c4)n3N)ccc21	none
NS(=O)(=O)c1ccc(N/N=C/c2cn(-c3ccccc3)nc2-c2cccs2)c([N+](=O)[O-])c1	none
O=C(N/N=C/C(Cl)=C/c1ccccc1)c1ccccc1F	none (no result: Hsp70 act)
CC1=CC(C)(C)Nc2ccc(OC(=O)CN3C(=O)c4ccccc4C3=O)cc21	GAA850 FXN act 8.7 | GAA30 counter inactive | GAA850 confirm 17.7
Cc1ccc2c(c1)C1CS(=O)(=O)N(Cc3ccccc3)C(=O)N1C2 (stereo not given)	none (no result: GalR3 antag, HIF activator, Hsp70 act, GAA850 FXN act)
Cc1cc(Br)ccc1NC(=O)CNC(=O)Cn1ncc(Cl)c(Cl)c1=O	GAA850 FXN act 8.7 | GAA30 counter inactive | GAA850 confirm inactive
Cn1c(NC(=S)Nc2ccccc2)nc2ccccc21	GAA850 FXN act 8.2 | GAA30 counter 85 | GAA850 confirm 27
c1ccc(Nc2nc(NCc3ccco3)c3ccccc3n2)cc1	none (no result: Hsp70 act)
Cc1cc(C)cc(NC(=O)C2CCCN(c3ncccn3)C2)c1 (stereo not given)	none (no result: Hsp70 act)
O=C(CSC1=NCCN1)Nc1cccc([N+](=O)[O-])c1	GAA850 FXN act 9.5 | GAA30 counter 43.0 | GAA850 confirm 22.3
